Compound activity deposited in PubChem by The Scripps Research Institute Molecular Screening Center.
ADAM10 inh: inhibits human ADAM10 | inhibition, % at 7 µM | AID 720582 | O14672 | actives 0.62% (n = 370,000) | recombinant ADAM10, EDANS/DABCYL FRET peptide cleavage, 3 h;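 active = inhibition above a per-campaign cutoff equal to the mean of compounds falling between control-based bounds plus 3 SD, cut at about 20% in these data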;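 note: 0% = DMSO wells while the 100% control is not disclosed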
PLC-beta3 inh: blocks human PLC-beta3 enzyme activity. Q01970. Purified PLC-beta3, fluorogenic substrate, fluorescence. inhibition, % at 12.2 µM. actives 0.18% (n = 370,000). AID 720704; in the data active = inhibition above about 11%;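 note: 0% = median of compound wells on plate and 100% = full blocker control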
ADAM17 inh: inhibits human ADAM17. inhibition, % at 6.95 µM. P78536. recombinant ADAM17, EDANS/DABCYL FRET peptide cleavage. AID 720648. actives 0.83% (n = 370,000);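 active = inhibition above the mean of compounds lying between control limits plus 3 SD, set per campaign, cut at about 8.5% in these data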;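 note: 0% = DMSO-only wells as the low control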
PLC-gamma1 inh: blocks human PLC-gamma1 enzyme activity. P19174. purified PLC-gamma1, fluorogenic substrate, fluorescence. inhibition, % at 12.2 µM. actives 0.84% (n = 370,000). AID 720700; in the data active = inhibition above about 9.5%
KLK7 zymogen act: activators of human kallikrein-7 zymogen; actives 0.9% (n = 370,000); activation, % at 7 µM; purified proKLK7, EDANS-DABCYL substrate fluorescence; 100% is mature enzyme control, 0% vehicle;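 active = activation above the mean of all tested compounds plus 3 SD, computed per campaign excluding outliers beyond control limits, cut at about 13% in these data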
HGIII-sPLA2 inh: Blocks human group III sPLA2 activity | inhibition, % at 12.2 µM | actives 0.56% (n = 370,000) | QFRET BODIPY PC-A2 liposome hydrolysis, fluorescence | Q9NZ20;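 active = inhibition above mean plus 3 SD of compounds lying within the high and low control bounds, cut at about 19% in these data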;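 note: 0% = median of test compound wells and 100% = no enzyme DMSO wells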
Target sequence (Q9NZ20 whole entry, looked up): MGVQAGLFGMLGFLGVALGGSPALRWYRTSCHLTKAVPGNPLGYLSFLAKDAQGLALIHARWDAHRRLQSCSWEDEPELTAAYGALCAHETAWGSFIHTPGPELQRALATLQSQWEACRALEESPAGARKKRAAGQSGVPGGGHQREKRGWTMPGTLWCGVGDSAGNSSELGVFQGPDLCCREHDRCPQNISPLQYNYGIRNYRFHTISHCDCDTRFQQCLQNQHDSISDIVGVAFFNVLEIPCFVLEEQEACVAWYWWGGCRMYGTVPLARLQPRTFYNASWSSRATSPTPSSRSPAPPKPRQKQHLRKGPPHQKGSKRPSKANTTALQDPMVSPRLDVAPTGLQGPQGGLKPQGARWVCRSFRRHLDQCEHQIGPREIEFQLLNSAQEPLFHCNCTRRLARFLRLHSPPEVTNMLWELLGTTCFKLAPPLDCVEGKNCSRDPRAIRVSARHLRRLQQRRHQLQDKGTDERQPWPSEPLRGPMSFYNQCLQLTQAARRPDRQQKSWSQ
proKLK7 act conf: confirmation of human kallikrein-7 zymogen activators. shares compounds with KLK7 zymogen act. actives 68% (n = 3,200). purified proKLK7, EDANS-DABCYL substrate fluorescence; scaled: vehicle 0, mature enzyme 100. activation, % at 7 µM;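 active = activation, as change over the incubation, above the mean of all tested compounds plus 3 SD, cut at about 13% in these data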
EDANS-DABCYL int: fluorescence interference counter-screen for KLK7 activators; AID 686952; activation, % at 7 µM; EDANS-DABCYL substrate fluorescence interference, no enzyme, 4 h; solvent 0%, active enzyme control 100%; actives 80% (n = 3,200); shares compounds with KLK7 zymogen act;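 active = activation above the all-compound mean plus 3 SD, ignoring values outside control-based bounds, cut at about 4.8% in these data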;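 note: value is the 4 h activation minus the activation read at time zero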
K7 EDANS ctr: optically interferes with EDANS-DABCYL fluorescence, kallikrein-7 activator counter-screen; shares compounds with KLK7 zymogen act; EDANS-DABCYL peptide fluorescence interference, no enzyme; EC50, µM; actives 20% (n = 250);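 active = compounds that raise the fluorescence signal in this interference counterscreen, with EC50 at or below 10 µM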;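 note: intact quenched peptide substrate alone read at 355 nm excitation and 520 nm emission; signal is fluorescence gain from T0 to T4 after four hours at room temperature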
The depositor's hits bear a star; i = inactive; x = not tested or not shown. The list is not random: actives were taken first. Their share in the collection is about 3.4%.

SMILES	ADAM10 inh	PLC-beta3 inh	ADAM17 inh	PLC-gamma1 inh	KLK7 zymogen act	HGIII-sPLA2 inh	proKLK7 act conf	EDANS-DABCYL int	others
Cc1c(C)c2ccc(O)c(CN3CCN(C)CC3)c2oc1=O	i	i	i	i	63.5*	2.4	70.2*	65.5*
Cc1cccn2c(=O)c3cc(C(=O)O)n(C)c3nc12	i	i	-192.9	i	20.6*	17.5	49.0*	48.2*
COC(=O)Nc1nnc(-c2ccccc2OC)s1	-121.0	-16.1	-45.7	-5.7	-12.5	0.8	x	x
COc1ccc(-c2cc(C(=O)Nc3ccc(S(N)(=O)=O)cc3)c3ccccc3n2)cc1OC	-310.5	-311.7	-127.6	-238.6	131.0*	1.4	77.1*	94.7*
CCCc1cc(NCc2ccccn2)n2c(nc3ccccc32)c1C#N	-266.7	-236.1	-77.8	-154.8	-6.5	-0.2	x	x
C=CCCC1CN(Cc2ccc(OC)cc2)S(=O)(=O)c2c(cccc2Sc2ccc(OC)c(OC)c2)O1 (stereo not drawn)	6.5	1.6	2.6	3.9	0.6	-8.8	x	x
Cc1cc(C)cc(N=Cc2c(O)c3ccccc3oc2=O)c1	0.6	-11.8	-3.6	-4.7	0.4	-0.5	x	x
CC(C)C(=O)Nc1ccc(-c2nc3ncccc3o2)cc1	i	-144.4	-420.2	-128.4	14.4*	4.8	7.5	6.6*
Cc1ccc(C)c(OCC(=O)NCC2COc3ccccc3O2)c1 (stereo not drawn)	-3.4	-10.5	-2.3	-5.8	-0.6	6.2	x	x
CCCCn1nc2cc(C(=O)NCC3CC3)ccc2c1OCC	i	i	-241.8	-325.0	17.6*	0.5	-2.9	-5.4
COc1cccc(CNC(=O)c2ccc3c(c2)N(C)CCS3)c1OC	i	i	i	i	37.6*	7.7	68.7*	47.2*	K7 EDANS ctr=>69.5
O=C(NCCCN1CCCC1=O)c1cc2nc(-c3ccco3)cc(C(F)(F)F)n2n1	-292.1	i	-113.5	i	14.4*	12.9	12.6*	1.9	K7 EDANS ctr=>69.5
O=C(COc1ccc(Cl)cc1)Nc1c(-c2cccs2)nc2ccccn12	-114.9	-168.9	-37.0	-104.0	12.7*	-15.3	9.8	0.3
CCC1(CC)Cc2ccccc2-c2nc(NCCO)[nH]c(=O)c21	i	i	i	i	24.7*	-32.6	-21.2	-28.0
Cc1cc(N2CCCC2)nc2ccc(NC(=S)NCCCN3CCC(C)CC3)cc12	-234.2	-139.3	-55.3	-128.7	14.8*	7.6	34.3*	45.0*
COc1ccc(CC2C(=O)OC(C)(C)OC2=O)cc1	-4.8	1.3	-3.2	-1.4	0.0	-2.6	x	x
CCN1CCN(c2cc3c(nn2)Oc2ccccc2N3C)CC1	i	i	-390.2	i	61.1*	10.5	69.7*	67.2*
CCCCNc1nc(-c2ccccc2)cc(C(F)(F)F)c1C(N)=O	-244.2	-319.5	-76.5	-303.8	19.2*	-1.9	-4.6	-4.6
CCOC(=O)C1=C(Nc2ccc(Br)cc2)C(=O)N(CC)C1	-2.3	-4.1	-2.1	-1.7	0.4	5.4	x	x
NC(=O)Cn1nc(-c2ccccc2)nc1-c1ccccc1	0.6	-5.4	-1.2	2.2	0.5	-0.7	x	x
COc1ccc(Nc2nnc(SC(C(=O)Nc3cc(C)ccc3C)c3ccccc3)s2)cc1 (stereo not drawn)	8.4	3.3	1.0	5.4	-0.1	1.6	x	x
Cc1ccccc1-n1c2nc(=O)n(C)c(=O)c-2cc2ccccc21	i	i	-450.3	-439.8	20.7*	4.4	29.8*	19.3*	K7 EDANS ctr=i
